# Only a selection was taken, and the strongest signals are over-represented in it overall.
# Columns and labels:
# Test in all cases: glycan array binding signal (z-score within array); higher = stronger binding
# Conditions in all cases: glycan notation: IUPAC condensed, linker removed
# [1] = molecular target: Fuc(a1-2)Gal(b1-3)GalNAc(a1-3)[Fuc(a1-2)]Gal(b1-4)Glc
# How it was run: (§1)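 From the Consortium for Functional Glycomics database, 3228 arrays were curated, keeping only those whose protein sequence was available. Binding is given as a within-array Z-score averaged across arrays sharing a protein sequence and across linkers. Negative Z-scores can be read as non-binding.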
# [2] = molecular target: Fuc(a1-2)Gal(b1-4)[Fuc(a1-3)]GlcNAc(b1-3)Gal(b1-4)[Fuc(a1-3)]GlcNAc
# How it was run: as §1
# [3] = molecular target: Fuc(a1-2)Gal(b1-4)[Fuc(a1-3)]GlcNAc(b1-3)[Neu5Ac(a2-6)Gal(b1-4)GlcNAc(b1-6)]Gal(b1-4)Glc
# How it was run: as §1
# [4] = molecular target: Fuc(a1-2)[Gal(a1-3)]Gal(b1-4)GlcNAc(b1-6)GalNAc
# How it was run: as §1
# [5] = molecular target: Fuc(a1-2)[GalNAc(a1-3)]Gal(b1-3)GalNAc(a1-3)[Fuc(a1-2)]Gal(b1-4)GlcNAc
# How it was run: as §1
# [6] = molecular target: Fuc(a1-2)[GalNAc(a1-3)]Gal(b1-4)[Fuc(a1-3)]GlcNAc(b1-3)GalNAc
# How it was run: as §1
# [7] = molecular target: Fuc(a1-3)[Gal(b1-4)]GlcNAc(b1-2)Man(a1-3)[Fuc(a1-3)[Gal(b1-4)]GlcNAc(b1-2)Man(a1-6)]Man(b1-4)GlcNAc(b1-4)[Fuc(a1-6)]GlcNAc
# How it was run: as §1
# Gal(a1-3)GalNAc = molecular target: Gal(a1-3)GalNAc
# How it was run: as §1
# [8] = molecular target: Gal(a1-3)[Gal(a1-4)]Gal(b1-4)GlcNAc
# How it was run: as §1
# Gal(a1-4)Gal(b1-4)Glc = molecular target: Gal(a1-4)Gal(b1-4)Glc
# How it was run: as §1
# [9] = molecular target: Gal(b1-3)GalNAc(b1-4)Gal(b1-4)Glc
# How it was run: as §1
# [10] = molecular target: Gal(b1-3)GlcNAc(a1-3)Gal(b1-4)GlcNAc
# How it was run: as §1
# Gal(b1-4)Gal = molecular target: Gal(b1-4)Gal
# How it was run: as §1
# [11] = molecular target: Gal(b1-4)GalNAc(a1-3)[Fuc(a1-2)]Gal(b1-4)GlcNAc
# How it was run: as §1
# [12] = molecular target: Gal(b1-4)GlcNAc(b1-3)Gal(b1-4)GlcNAc(b1-3)Gal(b1-4)GlcNAc(b1-2)Man(a1-3)[Gal(b1-4)GlcNAc(b1-3)Gal(b1-4)GlcNAc(b1-3)Gal(b1-4)GlcNAc(b1-2)Man(a1-6)]Man(b1-4)GlcNAc(b1-4)[Fuc(a1-6)]GlcNAc
# How it was run: as §1
# Gal(b1-6)Gal = molecular target: Gal(b1-6)Gal
# How it was run: as §1
# Gal3S6S(b1-4)GlcNAc6S = molecular target: Gal3S6S(b1-4)GlcNAc6S
# How it was run: as §1
# Gal6S(b1-4)Glc = molecular target: Gal6S(b1-4)Glc
# How it was run: as §1
# [13] = molecular target: GalNAc(b1-3)Gal(a1-4)Gal(b1-4)GlcNAc
# How it was run: as §1
# GalNAc(b1-4)GlcNAc = molecular target: GalNAc(b1-4)GlcNAc
# How it was run: as §1
# GalNAc4S6S(b1-4)GlcNAc = molecular target: GalNAc4S6S(b1-4)GlcNAc
# How it was run: as §1
# GalNAc6S(b1-4)GlcNAc = molecular target: GalNAc6S(b1-4)GlcNAc
# How it was run: as §1
# GlcA(b1-3)Gal = molecular target: GlcA(b1-3)Gal
# How it was run: as §1
# [14] = molecular target: GlcNAc(a1-4)Gal(b1-3)GlcNAc
# How it was run: as §1
# [15] = molecular target: GlcNAc(a1-4)Gal(b1-4)GlcNAc(b1-3)Gal(b1-4)Glc
# How it was run: as §1
# [16] = molecular target: GlcNAc(b1-2)Gal(b1-3)GalNAc
# How it was run: as §1
# [17] = molecular target: GlcNAc(b1-2)[GlcNAc(b1-4)]Man(a1-3)[GlcNAc(b1-4)][GlcNAc(b1-2)Man(a1-6)]Man(b1-4)GlcNAc(b1-4)GlcNAc
# How it was run: as §1
# [18] = molecular target: GlcNAc(b1-3)Gal(b1-4)GlcNAc(b1-2)[GlcNAc(b1-3)Gal(b1-4)GlcNAc(b1-6)]Man(a1-6)[GlcNAc(b1-3)Gal(b1-4)GlcNAc(b1-2)Man(a1-3)]Man(b1-4)GlcNAc(b1-4)GlcNAc
# How it was run: as §1
# [19] = molecular target: GlcNAc(b1-3)Gal(b1-4)GlcNAc(b1-3)Gal(b1-4)GlcNAc(b1-2)[GlcNAc(b1-3)Gal(b1-4)GlcNAc(b1-3)Gal(b1-4)GlcNAc(b1-6)]Man(a1-6)[GlcNAc(b1-3)Gal(b1-4)GlcNAc(b1-3)Gal(b1-4)GlcNAc(b1-2)Man(a1-3)]Man(b1-4)GlcNAc(b1-4)[Fuc(a1-6)]GlcNAc
# How it was run: as §1
# [20] = molecular target: GlcNAc(b1-3)Gal(b1-4)GlcNAc(b1-3)Gal(b1-4)GlcNAc(b1-3)Gal(b1-4)GlcNAc(b1-3)Gal(b1-4)GlcNAc(b1-2)[GlcNAc(b1-3)Gal(b1-4)GlcNAc(b1-3)Gal(b1-4)GlcNAc(b1-3)Gal(b1-4)GlcNAc(b1-3)Gal(b1-4)GlcNAc(b1-6)]Man(a1-6)[GlcNAc(b1-3)Gal(b1-4)GlcNAc(b1-3)Gal(b1-4)GlcNAc(b1-3)Gal(b1-4)GlcNAc(b1-3)Gal(b1-4)GlcNAc(b1-2)Man(a1-3)]Man(b1-4)GlcNAc(b1-4)[Fuc(a1-6)]GlcNAc
# How it was run: as §1
binder,measurement,setting,value
"AT5G17240(42) (Arabidopsis thaliana), Q6NQJ8 (protein) MDLEHQTMETFLRWAAEIGISDSIDSSRFRDSCLGHSLSVSDFPDAGGRGLGAARELKKGELVLKVPRKALMTTESIIAKDLKLSDAVNLHNSLSSTQILSVCLLYEMSKEKKSFWYPYLFHIPRDYDLLATFGNFEKQALQVEDAVWATEKATAKCQSEWKEAGSLMKELELKPKFRSFQAWLWASATISSRTLHVPWDSAGCLCPVGDLFNYDAPGDYSNTPQGPESANNVEEAGLVVETHSERLTDGGFEEDVNAYCLYARRNYQLGEQVLLCYGTYTNLELLEHYGFMLEENSNDKVFIPLETSLFSLASSWPKDSLYIHQDGKLSFALISTLRLWLIPQSQRDKSVMRLVYAGSQISVKNEILVMKWMSEKCGSVLRDLPTSVTEDTVLLHNIDKLQDPELRLEQKETEAFGSEVRAFLDANCLWDVTVLSGKPIEFSRKTSRMLSKWRWSVQWRLSYKRTLADCISYCNEKMNNLLGTQDRLRDL",glycan array binding signal (z-score),[1],0.123
same,glycan array binding signal (z-score),[2],0.458
same,glycan array binding signal (z-score),[3],-0.37
same,glycan array binding signal (z-score),[4],-0.375
same,glycan array binding signal (z-score),[5],-0.276
same,glycan array binding signal (z-score),[6],6.64
same,glycan array binding signal (z-score),[7],0.044
same,glycan array binding signal (z-score),Gal(a1-3)GalNAc,1.94
same,glycan array binding signal (z-score),[8],8.82
same,glycan array binding signal (z-score),Gal(a1-4)Gal(b1-4)Glc,4.63
same,glycan array binding signal (z-score),[9],1.23
same,glycan array binding signal (z-score),[10],-0.028
same,glycan array binding signal (z-score),Gal(b1-4)Gal,0.335
same,glycan array binding signal (z-score),[11],-0.444
same,glycan array binding signal (z-score),[12],-0.845
same,glycan array binding signal (z-score),Gal(b1-6)Gal,-0.362
same,glycan array binding signal (z-score),Gal3S6S(b1-4)GlcNAc6S,1.61
same,glycan array binding signal (z-score),Gal6S(b1-4)Glc,-0.21
same,glycan array binding signal (z-score),[13],3.08
same,glycan array binding signal (z-score),GalNAc(b1-4)GlcNAc,8.25
same,glycan array binding signal (z-score),GalNAc4S6S(b1-4)GlcNAc,1.39
same,glycan array binding signal (z-score),GalNAc6S(b1-4)GlcNAc,-0.134
same,glycan array binding signal (z-score),GlcA(b1-3)Gal,-0.785
same,glycan array binding signal (z-score),[14],-0.54
same,glycan array binding signal (z-score),[15],-0.607
same,glycan array binding signal (z-score),[16],-0.394
same,glycan array binding signal (z-score),[17],-0.434
same,glycan array binding signal (z-score),[18],2.56
same,glycan array binding signal (z-score),[19],1.12
same,glycan array binding signal (z-score),[20],1.33

# Reference: the supplement of paper PMC8728848
